Reference: PubChem BioAssay (EPA / NIEHS)
Results filed as inconclusive are left out. The source made the active and inactive calls. How the source made its calls, unless noted: active means hit-call score of the fitted dose curve at least 0.9, where 1 is the maximum; inconclusive means response in the unintended direction; inactive means score below 0.9.

Tests used:
[1] = Tanguay_ZF_120hpf_SOMI_legacy: (Legacy) Oregon State University Tanguay Lab 120 Hour Post-fertilization zebrafish Assay for Somite Malformation (AID 2283647)
Outline: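 Tropical 5D wild-type zebrafish embryos, dechorionated with pronase at 4 hpf, were placed singly at 6 hpf and statically exposed until 120 hpf at 28C in 0.64% DMSO. Somite malformation was scored present/absent by brightfield microscopy versus DMSO.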

[2] = Tanguay_ZF_120hpf_PFIN_legacy: (Legacy) Oregon State University Tanguay Lab 120 Hour Post-fertilization zebrafish Assay for Pectoral Fin Malformation (AID 2283648);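 further: each larva judged yes or no for fin defect by brightfield with dead larvae skipped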
Outline: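 Scoring of pectoral fin malformation was binary, made at 120 hpf on larvae exposed statically from 6 hpf after enzymatic chorion removal. Activity was fitted upward relative to DMSO controls at 0.64% (vol/vol).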

[3] = Tanguay_ZF_120hpf_CFIN_legacy: (Legacy) Oregon State University Tanguay Lab 120 Hour Post-fertilization zebrafish Assay for Caudal Fin Malformation (AID 2283649)
Outline: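 Tropical 5D wild-type embryos, dechorionated with pronase at 4 hpf, were placed singly in wells at 6 hpf and statically exposed to compound at 28C until 120 hpf (0.64% DMSO). Caudal fin malformation was scored present/absent by brightfield microscopy.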

[4] = Tanguay_ZF_120hpf_PIG_legacy: (Legacy) Oregon State University Tanguay Lab 120 Hour Post-fertilization zebrafish Assay for Pigmentation Malformation (AID 2283650)
Outline: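 Endpoint is incidence of abnormal pigmentation at 120 hpf in dechorionated 5D zebrafish exposed singly from 6 hpf at 28C, DMSO vehicle at 0.64%. Embryos dying by 24 or 120 hpf are excluded from scoring.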

[5] = Tanguay_ZF_120hpf_CIRC_legacy: (Legacy) Oregon State University Tanguay Lab 120 Hour Post-fertilization zebrafish Assay for Circulatory Malformation (AID 2283651)
Outline: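 Embryos are dechorionated at 4 hpf, plated one per well at 6 hpf, then held under static exposure at 28C until 120 hpf. Malformations are recorded as binary calls; mortality excludes other endpoints.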

[6] = Tanguay_ZF_120hpf_SWIM_legacy: (Legacy) Oregon State University Tanguay Lab 120 Hour Post-fertilization zebrafish Assay for Swim Bladder Malformation (AID 2283654);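 further: swim bladder malformation in each larva scored yes or no under brightfield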
Outline: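 Static waterborne exposure of single dechorionated Tropical 5D zebrafish embryos, 6–120 hpf, 28C, 0.64% DMSO final. Read-out: swim bladder malformation, present/absent, relative to DMSO negative control; trimethyltin chloride 5uM served as positive control.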

[7] = Tanguay_ZF_120hpf_TRUN_legacy: (Legacy) Oregon State University Tanguay Lab 120 Hour Post-fertilization zebrafish Assay for Truncated Body (AID 2283655)
Outline: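 Tropical 5D wild-type embryos, dechorionated with pronase at 4 hpf, were placed singly in wells at 6 hpf and statically exposed at 28C until 120 hpf, final DMSO 0.64%. Truncated body was scored present/absent by brightfield microscopy.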

[8] = Tanguay_ZF_120hpf_NC_legacy: (Legacy) Oregon State University Tanguay Lab 120 Hour Post-fertilization zebrafish Assay for Notochord and Tail Malformation (AID 2283656)
Outline: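 Binary scoring of notochord distortion by brightfield microscopy; embryos dying were not scored. Wild-type Tropical 5D embryos, chorion removed, exposed singly and statically from 6 to 120 hpf, 28C, sealed, 0.64% DMSO.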

[9] = read-out: solute carrier (SLC22A6), SLC22A6 (gene 9356); assay: LTEA_HepaRG_SLC22A6: Life Technologies and Expression Analysis (LTEA) Assay for solute carrier (SLC22A6) using HepaRG (AID 2283653; active means hit-call score of the fitted dose curve at least 0.9, where 1 is the maximum; inactive means score below 0.9); details: mRNA level, 48 h; actives raise or lower the signal
Outline: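 Differentiated human HepaRG cells were exposed for 48 h in serum-free induction medium to eight concentrations (top 100 uM, half-log steps, 0.5% DMSO), in duplicate. SLC22A6 mRNA was quantified by qRT-PCR, normalised to ACTB, GAPDH and POLR2A, and fitted bidirectionally against DMSO.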

[10] = read-out: kallikrein-3 (KLK3), KLK3 (gene 354); assay: LTEA_HepaRG_KLK3: Life Technologies and Expression Analysis (LTEA) Assay for kallikrein-3 (KLK3) using HepaRG (AID 2283652; active means hit-call score of the fitted dose curve at least 0.9, where 1 is the maximum; inactive means score below 0.9); details: mRNA level, 48 h; actives raise or lower the signal
Description: LTEA_HepaRG is a cell based, multiplexed-readout assay that uses HepaRG, a human liver cell line, with measurements taken at 48 hours after chemical dosing on a 96-well plate.LTEA_HepaRG_KLK3 is one of 102 assay component(s) measured in the LTEA HepaRG cell culture assay. It is a marker of Cellular remodeling.Data from the assay component LTEA_HepaRG_KLK3 was analyzed into 1 endpoint. This assay endpoint, LTEA_HepaRG_KLK3, was analyzed with bidirectional fitting relative to DMSO as the negative control and baseline of activity. Using a type of inducible reporter, measures of mRNA induction for gain or loss-of-signal activity can be used to understand regulation of transcription factor activity. To generalize the intended target to other relatable targets, this assay endpoint is annotated to the protease intended target family, where the subfamily is Cellular remodeling.
A total of 1060 chemcials from the ToxCast library were tested in eight-point concentration-response experiments. Cell culture and cytotoxicity assays were conducted at Thermo Fisher Scientific's Custom Services facility (Madison, WI). […] Fluidigm's 96.96 Dynamic ArrayTM (Fluidigm, Amsterdam, the Netherlands) technology was used for gene expression analyses by quantitative reverse transcription polymerase chain reaction (qRT-PCR, performed by Quintiles/Expression Analysis, Durham, NC)89. […]

| Structure (SMILES) | outcome [1] | outcome [2] | outcome [3] | outcome [4] | outcome [5] | outcome [6] | outcome [7] | outcome [8] | AC50 [1] | AC50 [2] | AC50 [4] | outcome [9] | outcome [10] |
| --- | --- | --- | --- | --- | --- | --- | --- | --- | --- | --- | --- | --- | --- |
| CC(C)CCCCCCOC(=O)C1CCCCC1C(=O)OCCCCCCC(C)C (stereo not drawn) | inactive | inactive | inactive | inactive | inactive | inactive | inactive | inactive |  |  |  |  |  |
| COc1cc2c(c(OC)c1OC)-c1ccc(OC)c(=O)cc1[C@@H](NC(C)=O)CC2 |  |  | inactive |  | inactive | inactive |  | inactive | 25.5 µM (active) | 21 µM (active) | 22.8 µM (active) | inactive |  |
| c1ccc2cc3ccccc3cc2c1 | inactive | inactive | inactive | inactive |  | inactive | inactive |  |  |  |  | inactive |  |
| CC(C)CC(C)O (stereo not drawn) | inactive | inactive |  | inactive |  | inactive |  | inactive |  |  |  |  |  |
| OC[C@H]1O[C@@](CO)(O[C@H]2O[C@H](CO)[C@@H](O)[C@H](O)[C@H]2O)[C@@H](O)[C@@H]1O | inactive | inactive |  | inactive |  | inactive | inactive | inactive |  |  |  |  |  |
| CCCCCCCC/C=C\CCCCCCCC(=O)OC[C@@H](O)[C@H]1OC[C@H](O)[C@H]1O | inactive |  | inactive | inactive | inactive | inactive |  | inactive |  |  |  |  |  |
| C[C@@H](Oc1ccc(CNC(=O)c2cccnc2Oc2ccc3c(c2)OCO3)c(F)c1)C(=O)O | inactive | inactive | inactive | inactive |  | inactive | inactive |  |  |  |  |  |  |
| CCCCOC(=O)c1ccccc1 | inactive |  | inactive | inactive |  | inactive | inactive | inactive |  |  |  |  |  |
| CCCCCCCC1CCC(=O)O1 (stereo not drawn) | inactive |  | inactive | inactive | inactive |  | inactive | inactive |  | 51.5 µM (active) |  |  |  |
| Cc1ncc([C@@H](CCCCCCc2ccc3c(n2)NCCC3)CC(=O)O)cn1 | inactive |  | inactive | inactive | inactive | inactive | inactive | inactive |  |  |  |  |  |
| C=CN1CCCC1=O | inactive | inactive |  | inactive |  | inactive | inactive |  |  |  |  |  |  |
| OCCOCCOCCO |  | inactive | inactive | inactive | inactive | inactive | inactive | inactive |  |  |  |  |  |
| CC[C@H](C)C(=O)O[C@H]1C[C@H](O)C=C2C=C[C@H](C)[C@H](CC[C@@H](O)C[C@@H](O)CC(=O)O)[C@H]21 | inactive | inactive | inactive |  | inactive | inactive | inactive | inactive |  |  |  |  |  |
| O=C1CN(N=Cc2ccc([N+](=O)[O-])o2)C(=O)N1 | inactive | inactive |  |  | inactive | inactive | inactive | inactive |  |  |  |  |  |
| C[C@]12C=CC(=O)C=C1CC[C@H]1[C@@H]3C[C@@H](O)[C@](O)(C(=O)CO)[C@@]3(C)C[C@H](O)[C@@]12F | inactive | inactive | inactive | inactive |  | inactive | inactive | inactive |  |  |  |  |  |
| CCCC(CCC)C(=O)O |  | inactive | inactive | inactive | inactive | inactive | inactive | inactive |  |  |  | inactive | inactive |
| CC1(C)C(=O)N(Cl)C(=O)N1Cl |  | inactive | inactive | inactive | inactive | inactive | inactive | inactive |  |  |  |  |  |
| OC(CCl)CCl | inactive | inactive |  | inactive | inactive | inactive | inactive | inactive |  |  |  |  |  |
| CCCCN1C(=O)[C@@H]([C@H](O)C2CCCCC2)NC(=O)C12CCN(Cc1ccc(Oc3ccc(C(=O)O)cc3)cc1)CC2 | inactive | inactive | inactive | inactive | inactive |  | inactive | inactive |  |  |  |  |  |

| Structure (SMILES) | outcome [1] | outcome [2] | outcome [3] | outcome [4] | outcome [5] | outcome [6] | outcome [7] | outcome [8] | AC50 [1] | AC50 [2] | AC50 [4] | outcome [9] | outcome [10] |
| --- | --- | --- | --- | --- | --- | --- | --- | --- | --- | --- | --- | --- | --- |
| CCCCCOC(C)=O | inactive |  | inactive | inactive | inactive | inactive | inactive | inactive |  |  |  |  |  |
| CCc1cccc(CC)c1N | inactive |  | inactive | inactive | inactive | inactive |  | inactive |  |  |  |  |  |
| OC(Cn1cncn1)(Cn1cncn1)c1ccc(F)cc1F |  | inactive | inactive | inactive | inactive | inactive |  | inactive |  |  |  |  |  |
| NC(=O)N(O)[C@@H]1COc2cc(OCc3ccccc3)ccc21 | inactive | inactive | inactive |  |  | inactive | inactive |  |  |  |  |  |  |
| CCCCCCCCCCCCCCO | inactive | inactive | inactive |  | inactive | inactive | inactive | inactive |  |  |  |  |  |
| COc1cc(C(C)C)c2c(c1)S(=O)(=O)N(COc1cc(=O)n3cccc(OCCN4CCCCC4)c3n1)C2=O | inactive | inactive | inactive |  | inactive | inactive | inactive | inactive |  |  |  |  |  |
| Cn1cc[nH]c1=S | inactive |  | inactive | inactive | inactive | inactive |  | inactive |  |  |  |  |  |
| NNC(=O)c1ccncc1 | inactive | inactive | inactive | inactive |  | inactive | inactive | inactive |  |  |  |  |  |
| COCc1nnc(-c2ccc[n+]([O-])c2)n1-c1c(Cl)c(Cl)cc2[nH]c(=O)c(=O)[nH]c12 | inactive |  | inactive | inactive | inactive |  | inactive | inactive |  |  |  |  |  |
| CNC(C)=O |  | inactive | inactive | inactive | inactive | inactive | inactive | inactive |  |  |  |  |  |
| Cc1nccn1-c1ccc(Sc2cccc(C3(C(N)=O)CCOCC3)c2)cc1 | inactive | inactive |  | inactive | inactive |  | inactive | inactive |  |  |  |  |  |
| O=C(O)c1cccc(C[C@@H]2COc3ccc(OCc4nc5cc(F)ccc5s4)cc3[C@@H]2O)c1 | inactive | inactive | inactive |  | inactive | inactive | inactive |  |  |  |  |  |  |
| O=S(=O)(O)c1ccc(N=Nc2c(O)ccc3cc(S(=O)(=O)O)ccc23)cc1 | inactive | inactive |  | inactive | inactive | inactive |  | inactive |  |  |  |  |  |
| CCCOc1ccc(S(=O)(=O)N2CCN(CC)CC2)cc1-c1nc2c(CC)n(Cc3ccccn3)nc2c(=O)[nH]1 |  | inactive | inactive | inactive | inactive | inactive | inactive | inactive |  |  |  |  |  |
| Cn1c(=O)c2[nH]cnc2n(C)c1=O |  | inactive |  | inactive | inactive | inactive | inactive | inactive |  |  |  |  |  |
| NC(N)=O | inactive | inactive | inactive | inactive |  | inactive | inactive | inactive |  |  |  |  |  |
| CCOc1ccc2[nH]cc(C(=O)NCc3ccccc3)c(=O)c2n1 | inactive | inactive | inactive | inactive | inactive |  | inactive | inactive |  |  |  |  |  |
| CCCCCCCCCC | inactive |  | inactive | inactive | inactive | inactive |  | inactive |  |  |  |  |  |
